Here are results for 1 sequence from PMC7862700, “An all-to-all approach to the identification of sequence-specific readers for epigenetic DNA modifications on cytosine”.

Assay in all cases: DAPPL (digital affinity profiling via proximity ligation, sequencing); 10 mM Tris-HCl pH 7.5, 50 mM NaCl, 1 mM DTT, 4% glycerol, room temperature, 30 min; GST-TFs on glutathione beads, 16-mer random dsDNA library, 0.1% formaldehyde crosslink after washing; high values mean tight binding
Conditions in all cases: protein: recombinant; tags: N-terminal GST; dsDNA, one strand shown

Test [1] concerns the target T1, FLI1 (Homo sapiens, UniProt Q01543 1-452).
T1 sequence: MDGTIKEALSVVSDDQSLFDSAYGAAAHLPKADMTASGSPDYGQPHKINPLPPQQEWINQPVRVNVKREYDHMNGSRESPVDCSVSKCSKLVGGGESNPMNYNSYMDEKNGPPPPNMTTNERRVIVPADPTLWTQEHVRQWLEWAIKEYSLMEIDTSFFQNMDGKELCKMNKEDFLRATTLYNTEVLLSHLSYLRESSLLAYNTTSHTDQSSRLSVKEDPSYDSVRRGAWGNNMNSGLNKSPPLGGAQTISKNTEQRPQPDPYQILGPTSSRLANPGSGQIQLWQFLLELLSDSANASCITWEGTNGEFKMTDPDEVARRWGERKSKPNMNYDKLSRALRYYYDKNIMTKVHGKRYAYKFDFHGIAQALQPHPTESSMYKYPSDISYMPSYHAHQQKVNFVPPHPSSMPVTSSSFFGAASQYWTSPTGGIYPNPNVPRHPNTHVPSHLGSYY
In a few lines:
(§1)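 Pools of DNA-barcoded human transcription factors, expressed in yeast as GST fusions on glutathione beads and combined with a tag-only sample, were incubated with 200 nmole of a 16-mer random double-stranded DNA library. Incubation took 30 min at room temperature in Tris/NaCl/DTT/glycerol buffer and was followed by washing, 0.1% formaldehyde crosslinking, proximity ligation (BsaI/T4 ligase, 1 h, 37 °C), PCR amplification and sequencing on an Illumina NextSeq500. Binding signal is the ratio of a hexamer's read frequency for a factor to its frequency for the tag-only sample.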

The target of test [2] is T2, ELK1 (Homo sapiens, UniProt P19419 1-428).
T2 sequence: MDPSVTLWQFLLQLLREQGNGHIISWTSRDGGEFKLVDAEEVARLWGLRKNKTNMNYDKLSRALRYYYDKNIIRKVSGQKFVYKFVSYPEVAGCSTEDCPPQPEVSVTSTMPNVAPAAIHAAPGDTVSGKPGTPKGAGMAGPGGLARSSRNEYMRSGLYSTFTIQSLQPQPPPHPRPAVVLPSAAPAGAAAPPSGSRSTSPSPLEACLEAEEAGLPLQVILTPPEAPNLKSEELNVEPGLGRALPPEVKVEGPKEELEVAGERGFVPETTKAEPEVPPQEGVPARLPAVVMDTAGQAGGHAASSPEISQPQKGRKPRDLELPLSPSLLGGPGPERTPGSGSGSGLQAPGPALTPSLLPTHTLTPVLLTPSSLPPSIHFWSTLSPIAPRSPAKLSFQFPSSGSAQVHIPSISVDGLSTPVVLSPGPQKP
The procedure, abridged: as §1

For test [3], the target named is T3, GABPA (Homo sapiens, UniProt Q06546 1-454).
T3 sequence: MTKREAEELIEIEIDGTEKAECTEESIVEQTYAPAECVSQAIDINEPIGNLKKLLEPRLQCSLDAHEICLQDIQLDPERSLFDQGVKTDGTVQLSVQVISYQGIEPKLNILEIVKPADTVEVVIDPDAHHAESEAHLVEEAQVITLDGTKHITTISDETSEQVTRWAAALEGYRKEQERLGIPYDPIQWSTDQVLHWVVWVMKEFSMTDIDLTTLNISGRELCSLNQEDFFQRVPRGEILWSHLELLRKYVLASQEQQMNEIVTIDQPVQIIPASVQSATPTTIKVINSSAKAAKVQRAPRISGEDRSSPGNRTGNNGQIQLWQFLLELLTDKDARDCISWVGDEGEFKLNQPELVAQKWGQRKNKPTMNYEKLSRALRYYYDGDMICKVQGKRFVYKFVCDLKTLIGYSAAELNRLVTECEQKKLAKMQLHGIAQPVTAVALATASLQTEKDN
The procedure, abridged: as §1

Test [4] concerns the target T4, ERG (Homo sapiens, UniProt P11308 1-479).
T4 sequence: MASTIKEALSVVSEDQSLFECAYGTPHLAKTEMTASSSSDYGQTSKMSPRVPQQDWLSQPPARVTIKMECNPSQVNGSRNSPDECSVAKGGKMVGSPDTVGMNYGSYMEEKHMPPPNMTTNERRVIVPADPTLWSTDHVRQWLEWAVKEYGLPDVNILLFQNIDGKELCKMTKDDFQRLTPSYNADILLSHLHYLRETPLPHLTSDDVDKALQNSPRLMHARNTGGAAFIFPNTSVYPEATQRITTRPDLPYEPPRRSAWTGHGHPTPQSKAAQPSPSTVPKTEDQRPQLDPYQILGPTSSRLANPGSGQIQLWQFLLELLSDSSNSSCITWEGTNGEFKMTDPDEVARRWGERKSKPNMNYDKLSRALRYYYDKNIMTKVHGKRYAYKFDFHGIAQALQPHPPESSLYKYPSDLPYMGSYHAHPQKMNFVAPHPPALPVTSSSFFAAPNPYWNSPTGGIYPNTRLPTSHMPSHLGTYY
In a few lines:
as §1

In test [5] the target is ELF1 (Homo sapiens, UniProt P32519 1-619). In a few lines:
as §1

Test [6] concerns the target T5, EHF (Homo sapiens, UniProt Q9NZC4 1-300).
T5 sequence: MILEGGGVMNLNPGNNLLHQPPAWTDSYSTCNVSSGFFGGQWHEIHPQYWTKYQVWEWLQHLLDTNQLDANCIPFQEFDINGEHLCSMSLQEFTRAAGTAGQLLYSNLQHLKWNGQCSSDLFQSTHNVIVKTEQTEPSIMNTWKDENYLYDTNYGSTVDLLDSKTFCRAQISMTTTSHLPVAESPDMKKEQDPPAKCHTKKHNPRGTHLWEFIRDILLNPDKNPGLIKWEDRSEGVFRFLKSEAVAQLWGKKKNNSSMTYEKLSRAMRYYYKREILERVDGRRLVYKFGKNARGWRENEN
In a few lines: as §1

The target in test [7] is SPI1 (Homo sapiens, UniProt P17947 1-270). The procedure, abridged:
as §1

The target in test [8] is SPIB (Homo sapiens, UniProt Q01892 1-262). The procedure, abridged:
as §1

Test [9] concerns the target ETV5 (Homo sapiens, UniProt P41161 1-510). In a few lines:
as §1

The target of test [10] is T6, SPIC (Homo sapiens, UniProt Q8N5J4 1-248).
T6 sequence: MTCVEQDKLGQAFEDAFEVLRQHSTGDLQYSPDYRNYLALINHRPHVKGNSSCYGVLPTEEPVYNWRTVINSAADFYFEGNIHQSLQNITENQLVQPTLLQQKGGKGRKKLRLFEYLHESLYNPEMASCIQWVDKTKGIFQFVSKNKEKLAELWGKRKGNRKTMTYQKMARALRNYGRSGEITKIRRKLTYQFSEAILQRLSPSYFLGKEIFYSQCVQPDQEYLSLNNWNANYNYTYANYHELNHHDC
The procedure, abridged:
as §1

Test [11] deals with ELF4 (Homo sapiens, UniProt Q99607 1-663). The procedure, abridged:
as §1

The target in test [12] is ETV1 (Homo sapiens, UniProt P50549 1-477). In a few lines: as §1
Test [13] concerns the target T7, ERF (Homo sapiens, UniProt P50548 1-548).
T7 sequence: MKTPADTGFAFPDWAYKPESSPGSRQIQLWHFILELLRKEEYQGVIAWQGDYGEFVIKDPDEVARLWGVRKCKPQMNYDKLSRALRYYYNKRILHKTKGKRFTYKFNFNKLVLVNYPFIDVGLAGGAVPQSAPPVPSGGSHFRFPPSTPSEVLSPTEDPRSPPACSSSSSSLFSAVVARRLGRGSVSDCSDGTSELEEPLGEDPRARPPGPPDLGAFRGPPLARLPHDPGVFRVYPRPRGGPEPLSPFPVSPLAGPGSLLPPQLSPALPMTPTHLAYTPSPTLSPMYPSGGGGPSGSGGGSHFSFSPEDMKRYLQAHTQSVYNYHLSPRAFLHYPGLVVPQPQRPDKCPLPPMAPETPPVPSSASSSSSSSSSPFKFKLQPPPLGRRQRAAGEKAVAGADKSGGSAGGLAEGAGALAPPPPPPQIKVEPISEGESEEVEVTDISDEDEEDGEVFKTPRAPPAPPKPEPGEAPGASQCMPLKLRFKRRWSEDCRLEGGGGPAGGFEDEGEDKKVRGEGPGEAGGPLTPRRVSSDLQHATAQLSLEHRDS
In a few lines:
as §1

The target in test [14] is T8, ETV3L (Homo sapiens, UniProt Q6ZN32 1-361).
T8 sequence: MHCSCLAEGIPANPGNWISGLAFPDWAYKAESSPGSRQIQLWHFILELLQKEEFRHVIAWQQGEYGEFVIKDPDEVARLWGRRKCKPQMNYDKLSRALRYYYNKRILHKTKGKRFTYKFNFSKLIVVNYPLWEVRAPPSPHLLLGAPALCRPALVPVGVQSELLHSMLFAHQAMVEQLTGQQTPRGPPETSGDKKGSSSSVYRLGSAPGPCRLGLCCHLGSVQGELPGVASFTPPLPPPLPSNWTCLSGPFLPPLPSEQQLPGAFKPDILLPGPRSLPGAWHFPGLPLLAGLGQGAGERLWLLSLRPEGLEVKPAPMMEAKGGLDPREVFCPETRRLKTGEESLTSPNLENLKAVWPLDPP
The procedure, abridged: as §1

Test [15] concerns the target T9, ETS2 (Homo sapiens, UniProt P15036 1-469).
T9 sequence: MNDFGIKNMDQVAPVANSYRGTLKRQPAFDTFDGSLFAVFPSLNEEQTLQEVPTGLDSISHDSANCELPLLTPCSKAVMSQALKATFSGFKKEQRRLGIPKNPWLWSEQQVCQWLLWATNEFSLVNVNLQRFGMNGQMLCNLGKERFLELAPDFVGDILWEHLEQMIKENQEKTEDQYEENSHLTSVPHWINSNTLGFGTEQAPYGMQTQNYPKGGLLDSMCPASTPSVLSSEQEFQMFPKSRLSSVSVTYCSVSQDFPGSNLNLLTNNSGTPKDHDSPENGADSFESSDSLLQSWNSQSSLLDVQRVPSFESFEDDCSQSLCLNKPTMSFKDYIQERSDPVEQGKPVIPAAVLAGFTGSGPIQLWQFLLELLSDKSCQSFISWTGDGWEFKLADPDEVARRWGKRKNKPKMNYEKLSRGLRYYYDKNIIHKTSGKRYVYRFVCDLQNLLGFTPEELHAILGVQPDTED
In a few lines:
as §1

In test [16] the target is T10, SPDEF (Homo sapiens, UniProt O95238 1-335).
T10 sequence: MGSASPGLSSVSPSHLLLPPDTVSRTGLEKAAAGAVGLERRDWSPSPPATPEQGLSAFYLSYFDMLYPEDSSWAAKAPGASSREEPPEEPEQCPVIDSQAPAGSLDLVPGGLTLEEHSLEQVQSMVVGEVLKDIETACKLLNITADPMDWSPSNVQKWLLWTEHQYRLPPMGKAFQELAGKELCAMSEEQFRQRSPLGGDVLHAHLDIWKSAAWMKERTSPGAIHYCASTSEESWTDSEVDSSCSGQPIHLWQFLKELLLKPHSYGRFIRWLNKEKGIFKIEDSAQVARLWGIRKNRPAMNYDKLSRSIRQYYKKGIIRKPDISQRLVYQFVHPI
In a few lines: as §1

Test [17] has as its target T11, ELF5 (Homo sapiens, UniProt Q9UKW6-2 1-255).
T11 sequence: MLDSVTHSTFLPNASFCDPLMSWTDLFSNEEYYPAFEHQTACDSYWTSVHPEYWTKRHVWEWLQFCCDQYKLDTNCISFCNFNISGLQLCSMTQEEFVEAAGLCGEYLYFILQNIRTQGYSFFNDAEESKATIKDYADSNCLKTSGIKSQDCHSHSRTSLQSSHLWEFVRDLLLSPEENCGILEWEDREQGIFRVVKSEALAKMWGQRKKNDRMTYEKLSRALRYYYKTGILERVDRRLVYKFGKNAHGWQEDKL
In a few lines:
as §1

For test [18], the target named is T12, ETV3 (Homo sapiens, UniProt P41162-2 1-143).
T12 sequence: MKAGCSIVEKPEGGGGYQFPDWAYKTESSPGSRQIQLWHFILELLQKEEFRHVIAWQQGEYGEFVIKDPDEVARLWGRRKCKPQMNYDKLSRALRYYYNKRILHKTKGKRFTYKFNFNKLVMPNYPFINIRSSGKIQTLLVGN
In a few lines: as §1

For test [19], the target named is ETV6 (Homo sapiens, UniProt P41212 1-452). The procedure, abridged: as §1
ETV6, sequence (P41212 whole entry): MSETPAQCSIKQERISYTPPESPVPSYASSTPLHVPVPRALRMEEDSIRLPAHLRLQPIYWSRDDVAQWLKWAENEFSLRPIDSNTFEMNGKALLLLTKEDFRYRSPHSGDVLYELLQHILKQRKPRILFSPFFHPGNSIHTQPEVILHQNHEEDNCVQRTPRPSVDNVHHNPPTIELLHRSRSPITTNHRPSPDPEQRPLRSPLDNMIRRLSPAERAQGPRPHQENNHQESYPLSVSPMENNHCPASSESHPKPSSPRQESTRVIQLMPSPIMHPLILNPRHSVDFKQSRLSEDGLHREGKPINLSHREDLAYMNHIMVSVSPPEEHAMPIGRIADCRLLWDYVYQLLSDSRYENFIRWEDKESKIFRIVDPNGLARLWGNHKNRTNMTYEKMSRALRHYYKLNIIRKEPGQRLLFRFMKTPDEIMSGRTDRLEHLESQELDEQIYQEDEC

ELF1, sequence (P32519 whole entry): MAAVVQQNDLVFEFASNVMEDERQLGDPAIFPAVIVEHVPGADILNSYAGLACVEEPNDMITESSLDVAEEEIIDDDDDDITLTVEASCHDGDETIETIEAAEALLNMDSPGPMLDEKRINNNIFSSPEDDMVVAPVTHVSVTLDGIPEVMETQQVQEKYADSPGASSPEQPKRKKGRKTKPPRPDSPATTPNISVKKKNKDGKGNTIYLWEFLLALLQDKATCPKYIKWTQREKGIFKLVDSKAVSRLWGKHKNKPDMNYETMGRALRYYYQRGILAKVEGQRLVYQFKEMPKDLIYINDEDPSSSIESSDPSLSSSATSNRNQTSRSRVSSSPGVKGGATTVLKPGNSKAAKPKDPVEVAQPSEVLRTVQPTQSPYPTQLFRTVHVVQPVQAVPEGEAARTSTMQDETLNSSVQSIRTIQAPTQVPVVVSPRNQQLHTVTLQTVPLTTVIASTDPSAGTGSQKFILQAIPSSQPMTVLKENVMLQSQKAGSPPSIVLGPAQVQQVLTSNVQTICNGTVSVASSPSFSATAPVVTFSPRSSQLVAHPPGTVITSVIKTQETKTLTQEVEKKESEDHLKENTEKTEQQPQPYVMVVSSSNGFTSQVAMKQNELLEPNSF
ETV5, sequence (P41161 whole entry): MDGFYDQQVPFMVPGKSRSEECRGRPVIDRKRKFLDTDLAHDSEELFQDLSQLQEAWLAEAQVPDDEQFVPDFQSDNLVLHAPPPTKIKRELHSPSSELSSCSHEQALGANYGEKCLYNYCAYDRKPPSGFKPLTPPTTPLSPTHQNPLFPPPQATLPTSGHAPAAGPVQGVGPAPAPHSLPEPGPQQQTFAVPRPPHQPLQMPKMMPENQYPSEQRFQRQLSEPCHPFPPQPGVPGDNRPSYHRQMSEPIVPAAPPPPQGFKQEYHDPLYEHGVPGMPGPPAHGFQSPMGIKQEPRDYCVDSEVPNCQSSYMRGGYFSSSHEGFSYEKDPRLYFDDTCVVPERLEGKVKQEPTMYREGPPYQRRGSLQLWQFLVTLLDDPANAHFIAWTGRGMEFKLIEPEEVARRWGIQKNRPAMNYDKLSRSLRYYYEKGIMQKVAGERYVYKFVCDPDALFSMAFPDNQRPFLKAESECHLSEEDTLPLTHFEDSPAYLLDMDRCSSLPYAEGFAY
SPIB, sequence (Q01892 whole entry): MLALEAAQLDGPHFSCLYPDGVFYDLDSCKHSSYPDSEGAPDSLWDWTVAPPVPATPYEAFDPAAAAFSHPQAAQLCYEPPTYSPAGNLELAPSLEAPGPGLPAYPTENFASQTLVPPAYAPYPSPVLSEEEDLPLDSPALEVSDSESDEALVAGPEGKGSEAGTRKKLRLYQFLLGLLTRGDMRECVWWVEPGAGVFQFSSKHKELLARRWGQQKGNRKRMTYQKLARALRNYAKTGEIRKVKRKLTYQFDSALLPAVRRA
ELF4, sequence (Q99607 whole entry): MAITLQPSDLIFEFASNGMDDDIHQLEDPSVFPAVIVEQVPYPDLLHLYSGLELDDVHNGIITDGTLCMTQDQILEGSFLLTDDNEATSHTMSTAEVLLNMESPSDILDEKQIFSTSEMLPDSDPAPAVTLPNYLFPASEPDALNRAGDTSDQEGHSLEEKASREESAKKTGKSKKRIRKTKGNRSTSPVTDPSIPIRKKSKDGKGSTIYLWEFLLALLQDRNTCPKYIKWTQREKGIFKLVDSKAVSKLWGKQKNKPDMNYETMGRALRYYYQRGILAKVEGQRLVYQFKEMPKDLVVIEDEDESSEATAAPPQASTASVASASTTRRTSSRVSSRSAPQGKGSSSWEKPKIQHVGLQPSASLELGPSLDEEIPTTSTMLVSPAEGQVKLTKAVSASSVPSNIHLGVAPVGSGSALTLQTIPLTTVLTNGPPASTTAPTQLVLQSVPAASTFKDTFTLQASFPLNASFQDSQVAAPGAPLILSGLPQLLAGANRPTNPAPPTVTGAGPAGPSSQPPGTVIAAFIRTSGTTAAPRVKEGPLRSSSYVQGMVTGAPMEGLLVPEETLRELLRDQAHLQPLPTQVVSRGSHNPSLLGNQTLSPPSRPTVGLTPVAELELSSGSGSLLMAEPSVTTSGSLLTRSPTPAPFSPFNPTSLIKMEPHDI
ETV1, sequence (P50549 whole entry): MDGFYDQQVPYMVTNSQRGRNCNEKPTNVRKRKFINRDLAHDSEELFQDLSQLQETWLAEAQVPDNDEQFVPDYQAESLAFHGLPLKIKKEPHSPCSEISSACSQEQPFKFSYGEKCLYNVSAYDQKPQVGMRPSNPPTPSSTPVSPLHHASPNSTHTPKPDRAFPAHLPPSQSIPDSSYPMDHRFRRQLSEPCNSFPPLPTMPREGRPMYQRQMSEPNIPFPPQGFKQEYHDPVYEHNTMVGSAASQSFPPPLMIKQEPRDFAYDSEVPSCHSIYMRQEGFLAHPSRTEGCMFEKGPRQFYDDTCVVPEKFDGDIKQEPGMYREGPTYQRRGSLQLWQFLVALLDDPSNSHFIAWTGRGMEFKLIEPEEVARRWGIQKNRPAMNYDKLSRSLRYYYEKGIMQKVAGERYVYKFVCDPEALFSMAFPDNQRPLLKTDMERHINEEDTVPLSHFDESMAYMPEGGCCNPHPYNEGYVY

Consider ACGGCA, for which the binding signal in test [1] was 1.04 fold enrichment (6-mer frequency, TF over GST control); in [2] it was 1.01 fold enrichment (6-mer frequency, TF over GST control); in test [3], 1.1 fold enrichment (6-mer frequency, TF over GST control); in [4] it was 1.03 fold enrichment (6-mer frequency, TF over GST control); in [5], 1.04 fold enrichment (6-mer frequency, TF over GST control); in test [6] it was 1.11 fold enrichment (6-mer frequency, TF over GST control). Besides, the binding signal is 1.05 fold enrichment (6-mer frequency, TF over GST control) in test [7]; 1.1 fold enrichment (6-mer frequency, TF over GST control) in test [8]; 1.13 fold enrichment (6-mer frequency, TF over GST control) in test [9]; 1.05 fold enrichment (6-mer frequency, TF over GST control) in [10]; 1.06 fold enrichment (6-mer frequency, TF over GST control) in [11]; 1.03 fold enrichment (6-mer frequency, TF over GST control) in [12]. In addition, the binding signal was 1.01 fold enrichment (6-mer frequency, TF over GST control) in test [13]; 1.1 fold enrichment (6-mer frequency, TF over GST control) in test [14]; 1.09 fold enrichment (6-mer frequency, TF over GST control) in test [15]; 1.11 fold enrichment (6-mer frequency, TF over GST control) in test [16]; 1.03 fold enrichment (6-mer frequency, TF over GST control) in test [17]; 1.06 fold enrichment (6-mer frequency, TF over GST control) in test [18]. Besides, in test [19], the binding signal was 1.14 fold enrichment (6-mer frequency, TF over GST control).
